Records with an inconclusive call do not appear. The source made the active and inactive calls. Unless noted, the call rests on the fitted dose curve; in most records, active means well fitted curve in the direction sought with a large enough effect; inconclusive means small, poorly fitted or top-dose-only effect, or another doubt; inactive means no such curve, though single readings can be large; an effect the other way counts as inactive or inconclusive.
Columns and labels:
[1] = AP1 Signaling Pathway (AID 357; active means well fitted curve in either direction with a large enough effect, not every such curve was filed as active;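 further: ME-180 reporter cells stimulated with EGF at its EC50 level; on the % scale 0 is the no-effect control and ±100 the full control effect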)
Outline: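 First, ME-180 AP-1-bla cells were cultured overnight at 37 °C in low-serum Opti-MEM. Next, titrated compounds with EC50 EGF were incubated 5 hours. Finally, CCF4 was added for 2.5 hours and the 460/530 nm ratio recorded.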

[2] = target: Cytochrome P450 1A2 (Homo sapiens) (UniProt P05177); assay: p450-cyp1a2 (AID 410; calls by dose curve;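 further: -100% = full effect of reference inhibitor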)
Outline: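 20nM CYP1A2 with 100uM Luciferin-ME (at Km) in 100mM KPO4; compound preincubated 10 min, NADPH regeneration added, 60 min at room temperature. Luciferin quantified by luminescence after detection reagent; normalized to 57 uM furafylline.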

[3] = NFAT Signaling Pathway (AID 444; active means well fitted curve in either direction with a large enough effect, not every such curve was filed as active;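 further: carbachol stimulus at about its EC50 of 1 µM final; on the % scale 0 is the no-effect control and ±100 the full control effect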); details: Jurkat NFAT-bla M1, carbachol, beta-lactamase ratio, 5 h; at 17.2 µM (top of the series) unless noted
Outline: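 Jurkat cells carrying an NFAT-driven β-lactamase reporter and co-transfected muscarinic M1 receptor were treated with compound plus carbachol (1 uM final, an EC50 level) for 5 h at 37 °C. CCF4 loading followed for 1 h at RT; 460/530 nm ratio gave %activity.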

[4] = Stat Signaling Pathway (AID 446; active means well fitted curve in either direction with a large enough effect, not every such curve was filed as active;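 further: ME-180 cervical cancer cells given 40 pM IL-6 alongside compound; SIE-controlled beta-lactamase reporter measured as 460/530 nm FRET emission ratio; on the % scale 0 is the no-effect control and ±100 the full control effect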)
Outline: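 ME-180 cells carrying a SIE-driven beta-lactamase reporter are stimulated with 40 pM IL-6 for 5 h at 37C in the presence of compound. The 460/530 nm FRET substrate ratio is read after 2.5 h at RT. Data are normalised to 300 pM IL-6 and to 125 nM JAK inhibitor controls.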

[5] = target: Glucocorticoid receptor (Homo sapiens) (UniProt P04150); assay: GR-GFP Redistribution (AID 450;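 active means compounds whose dose series gives a full or clear partial fitted curve of increased nuclear translocation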; further: potency means the concentration at half of the fitted maximal effect); details: U2OS GR-GFP nuclear translocation, laser cytometry, 2 h
[6] = target: Glucocorticoid receptor (Homo sapiens) (UniProt P04150); assay: GR-EFC Redistribution (AID 451; calls by dose curve; further: potency means the concentration at half of the fitted maximal effect); details: CHO-K1 GR-EFC translocation, beta-gal luminescence, 2 h
Outline: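 CHO-K1 cells stably expressing nuclear-localized β-gal enzyme acceptor and GR fused C-terminally to the enzyme donor fragment; ligand-driven nuclear translocation restores β-gal by complementation. Compounds titrated up to 46 uM final, 2 h at 37 °C; luminescence read.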

[7] = target: Mitogen-activated protein kinase 10 (Mus musculus) (UniProt Q61831); assay: JNK3 AlphaScreen Assay (AID 530; active means well fitted curve in either direction with a large enough effect, not every such curve was filed as active;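 further: kinase came from lysate of stimulated human HepG2 cells; signal reports phosphorylation of biotinylated GST-cJun 1-79 at Ser73 with 10 µM ATP; on the % scale 0 is the no-effect control and ±100 the full control effect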)
Outline: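 Inhibitors reduce antibody binding to phosphorylated biotin-cJun, lowering AlphaScreen luminescence. Lysates from HepG2 cells pre-activated by IL-1beta plus TNF-alpha supplied JNK3; compounds were titrated.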

[8] = target: 3',5'-cyclic-AMP phosphodiesterase 4B (Homo sapiens) (UniProt Q07343); assay: qHTS Assay for Inhibitors of PDE-IV (AID 607; active means well fitted activation curve with a large enough effect in the main read-out, with a control signal flat, not every such curve was filed as active; further: % of control where 0% means no effect)
Outline: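 HEK293 ACTOne cells with CNG channel (1000/well), endogenous PDE4; membrane potential dye, compounds up to 22.9 uM final. Fluorescence Ex 535/Em 590; RO 20-1724 (100 uM final) as reference.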

[9] = target: Cytochrome P450 2C9 (Homo sapiens) (UniProt P11712); assay: qHTS Assay for Inhibitors and Substrates of Cytochrome P450 2C9 (AID 883); further: on the % scale 0 is the no-effect control and ±100 the full control effect; nearly all actives have a fitted effect of over 60% in size
Outline: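 Human CYP2C9 (10nM) hydroxylated Luciferin-H (100uM, at its KM) to luciferin in 25mM KPO4. Compound was preincubated 10 min at 37C, then NADPH regeneration started a 60 min reaction at 37C. Luminescence was read after detection reagent, normalized to 57uM sulphaphenazole.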

[10] = target: ATP-dependent 6-phosphofructokinase (Trypanosoma brucei brucei) (UniProt O15648); assay: qHTS Assay to Find Inhibitors of T. brucei phosphofructokinase: hit validation (AID 492961)
Outline: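 PFK 1.25 nM, F6P 0.5 mM, ATP 0.1 mM, MgCl2 5 mM, 0.1 M TEA pH 8.0, Tween20 0.01%, BSA 0.1%; 45 min RT. ADP-Glo two-step detection, luminescence. qHTS titration; curve fitting with curve-class categorization.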

[11] = target: Ubiquitin carboxyl-terminal hydrolase 1 (Homo sapiens) (UniProt O94782); assay: Inhibitors of USP1/UAF1: Pilot qHTS (AID 504865);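 further: rhodamine fluorescence freed from ubiquitin-rhodamine substrate followed over time; top concentration of the series differs between compounds; on the % scale 0 is the no-effect control and ±100 the full control effect; nearly all actives have a fitted effect of over 35% in size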
Outline: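 Deubiquitinase activity followed as kinetic rhodamine fluorescence release from 150 nM Ub-Rho. 1 nM USP1/UAF1 with compound, after 15 min room-temperature preincubation, in HEPES pH 7.8 buffer containing TCEP, EDTA, BSA and Tween-20.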

[12] = target: Luciferin 4-monooxygenase (Photinus pyralis) (UniProt P08659); assay: Biochemical firefly luciferase enzyme assay for NPC (AID 624030);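 further: purified P. pyralis luciferase at 10 nM with luciferin and ATP substrate; 0% = DMSO and -100% = full luciferase inhibition by PTC124 control; nearly all actives have a fitted effect of over 70% in size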
Outline: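 Counter-screen for direct inhibition of the luciferase enzyme by approved-drug library compounds, run at 10 nM enzyme in 50 mM Tris acetate (final). Luminescence was read within 5 min of enzyme-buffer addition and normalized to PTC124 versus DMSO (0%).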

[13] = S16 Schwann cell viability assay (CellTiter-Glo assay) (AID 624031);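 further: cellular ATP luminescence as a viability measure; plate controls were DMSO-treated cells for no effect and cell-free wells for full effect; nearly all actives have a fitted effect of over 70% in size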
Outline: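 Native S16 Schwann cells (rat), serum-containing medium, overnight attachment then 24 h drug exposure at 37 °C/5% CO2. CellTiter-Glo ATP signal; normalized to cell-free and vehicle wells.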

[14] = S16 Schwann cell PMP22 intronic element firefly luciferase assay (AID 624032);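 further: plate controls were DMSO for no effect and PTC124 positive control mean for full effect; nearly all actives have a fitted effect of over 30% in size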
Outline: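 Rat S16 Schwann cells stably carrying a PMP22 intronic element-driven Fluc reporter were seeded overnight, then exposed to compounds for 24 h at 37 °C. Luminescence was normalized to PTC124 (positive control) and DMSO (0% activity).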

[15] = qHTS profiling for inhibitors of Plasmodium falciparum proliferation (AID 504749);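 further: 0% = DMSO vehicle and full inhibition = artemisinin control; nearly all actives have a fitted effect of over 60% in size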; details: P. falciparum in erythrocytes, SYBR Green DNA, 72 h, at 12.8 µM (top of the series)
Outline: (§1)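 Parasite proliferation within erythrocytes, 72 h exposure. Endpoint: SYBR Green I fluorescence after overnight lysis at room temperature. Controls: 0.29 uM artemisinin, DMSO.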

3D7 = assay: as above; details: P. falciparum in erythrocytes, SYBR Green DNA, 72 h; series mostly up to 12.8 µM
Outline: as §1

7G8 = assay: as above; details: P. falciparum in erythrocytes, SYBR Green DNA, 72 h; series mostly up to 12.8 µM
Outline: as §1

AA1029 = assay: as above; details: P. falciparum in erythrocytes, SYBR Green DNA, 72 h; series mostly up to 12.8 µM
Outline: as §1

AS120 = assay: as above; details: P. falciparum in erythrocytes, SYBR Green DNA, 72 h; series mostly up to 12.8 µM
Outline: as §1

ATS189 = assay: as above; details: P. falciparum in erythrocytes, SYBR Green DNA, 72 h; series mostly up to 12.8 µM
Outline: as §1

ATS95 = assay: as above; details: P. falciparum in erythrocytes, SYBR Green DNA, 72 h; series mostly up to 12.8 µM
Outline: as §1

C2A = assay: as above; details: P. falciparum in erythrocytes, SYBR Green DNA, 72 h; series mostly up to 12.8 µM
Outline: as §1

CP185 = assay: as above; details: P. falciparum in erythrocytes, SYBR Green DNA, 72 h; series mostly up to 12.8 µM
Outline: as §1

CP191 = assay: as above; details: P. falciparum in erythrocytes, SYBR Green DNA, 72 h; series mostly up to 12.8 µM
Outline: as §1

CP192 = assay: as above; details: P. falciparum in erythrocytes, SYBR Green DNA, 72 h; series mostly up to 12.8 µM
Outline: as §1

CP194 = assay: as above; details: P. falciparum in erythrocytes, SYBR Green DNA, 72 h; series mostly up to 12.8 µM
Outline: as §1

CP201 = assay: as above; details: P. falciparum in erythrocytes, SYBR Green DNA, 72 h; series mostly up to 12.8 µM
Outline: as §1

CP203 = assay: as above; details: P. falciparum in erythrocytes, SYBR Green DNA, 72 h; series mostly up to 12.8 µM
Outline: as §1

CP211 = assay: as above; details: P. falciparum in erythrocytes, SYBR Green DNA, 72 h; series mostly up to 12.8 µM
Outline: as §1

CP215 = assay: as above; details: P. falciparum in erythrocytes, SYBR Green DNA, 72 h; series mostly up to 12.8 µM
Outline: as §1

CP217 = assay: as above; details: P. falciparum in erythrocytes, SYBR Green DNA, 72 h; series mostly up to 12.8 µM
Outline: as §1

CP237 = assay: as above; details: P. falciparum in erythrocytes, SYBR Green DNA, 72 h; series mostly up to 12.8 µM
Outline: as §1

CP238 = assay: as above; details: P. falciparum in erythrocytes, SYBR Green DNA, 72 h; series mostly up to 12.8 µM
Outline: as §1

CP247 = assay: as above; details: P. falciparum in erythrocytes, SYBR Green DNA, 72 h; series mostly up to 12.8 µM
Outline: as §1

CP250 = assay: as above; details: P. falciparum in erythrocytes, SYBR Green DNA, 72 h; series mostly up to 12.8 µM
Outline: as §1

CP252 = assay: as above; details: P. falciparum in erythrocytes, SYBR Green DNA, 72 h; series mostly up to 12.8 µM
Outline: as §1

Glucocorticoid receptor (Homo sapiens), sequence (P04150 whole entry, looked up, the tested form may be a part): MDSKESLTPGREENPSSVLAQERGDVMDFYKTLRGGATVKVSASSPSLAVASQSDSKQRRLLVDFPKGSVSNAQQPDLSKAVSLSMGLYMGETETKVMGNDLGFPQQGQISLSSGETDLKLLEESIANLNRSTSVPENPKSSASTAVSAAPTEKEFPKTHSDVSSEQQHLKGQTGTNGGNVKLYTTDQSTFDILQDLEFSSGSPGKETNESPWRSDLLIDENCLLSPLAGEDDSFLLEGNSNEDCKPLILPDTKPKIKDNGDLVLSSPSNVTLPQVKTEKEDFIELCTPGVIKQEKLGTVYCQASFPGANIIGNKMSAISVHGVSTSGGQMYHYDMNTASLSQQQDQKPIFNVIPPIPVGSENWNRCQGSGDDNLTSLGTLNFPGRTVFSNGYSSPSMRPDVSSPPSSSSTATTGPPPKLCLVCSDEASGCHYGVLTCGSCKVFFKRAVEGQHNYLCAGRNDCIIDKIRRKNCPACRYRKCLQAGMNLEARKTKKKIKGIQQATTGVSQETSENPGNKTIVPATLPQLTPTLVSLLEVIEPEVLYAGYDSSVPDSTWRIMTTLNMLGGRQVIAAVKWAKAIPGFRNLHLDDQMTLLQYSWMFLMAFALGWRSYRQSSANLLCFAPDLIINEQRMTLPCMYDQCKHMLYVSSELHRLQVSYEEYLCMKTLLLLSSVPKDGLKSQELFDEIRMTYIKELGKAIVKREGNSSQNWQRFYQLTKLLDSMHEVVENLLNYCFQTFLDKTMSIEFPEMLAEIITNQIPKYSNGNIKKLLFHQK
Ubiquitin carboxyl-terminal hydrolase 1 (Homo sapiens), sequence (O94782 whole entry, looked up): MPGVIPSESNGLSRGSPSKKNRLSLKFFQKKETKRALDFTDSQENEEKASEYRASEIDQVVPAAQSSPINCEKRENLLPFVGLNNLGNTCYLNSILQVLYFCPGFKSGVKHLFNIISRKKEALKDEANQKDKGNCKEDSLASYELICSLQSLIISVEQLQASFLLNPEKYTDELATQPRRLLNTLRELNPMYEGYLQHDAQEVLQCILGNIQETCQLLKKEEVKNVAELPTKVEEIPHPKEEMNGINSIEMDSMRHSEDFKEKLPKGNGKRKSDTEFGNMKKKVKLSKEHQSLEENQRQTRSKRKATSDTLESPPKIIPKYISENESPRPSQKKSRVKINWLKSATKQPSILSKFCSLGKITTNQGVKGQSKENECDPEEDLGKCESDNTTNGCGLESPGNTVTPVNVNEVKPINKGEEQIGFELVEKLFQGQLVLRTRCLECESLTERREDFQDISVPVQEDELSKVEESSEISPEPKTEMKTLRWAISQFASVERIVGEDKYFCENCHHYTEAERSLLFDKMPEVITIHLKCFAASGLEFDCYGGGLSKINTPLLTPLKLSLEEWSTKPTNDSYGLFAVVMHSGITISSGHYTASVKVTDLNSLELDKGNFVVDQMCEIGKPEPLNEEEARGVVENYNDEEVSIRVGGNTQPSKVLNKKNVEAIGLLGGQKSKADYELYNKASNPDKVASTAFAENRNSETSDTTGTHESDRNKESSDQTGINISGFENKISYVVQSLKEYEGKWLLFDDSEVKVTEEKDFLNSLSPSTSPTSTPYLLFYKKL
Cytochrome P450 2C9 (Homo sapiens), sequence (P11712 whole entry, looked up): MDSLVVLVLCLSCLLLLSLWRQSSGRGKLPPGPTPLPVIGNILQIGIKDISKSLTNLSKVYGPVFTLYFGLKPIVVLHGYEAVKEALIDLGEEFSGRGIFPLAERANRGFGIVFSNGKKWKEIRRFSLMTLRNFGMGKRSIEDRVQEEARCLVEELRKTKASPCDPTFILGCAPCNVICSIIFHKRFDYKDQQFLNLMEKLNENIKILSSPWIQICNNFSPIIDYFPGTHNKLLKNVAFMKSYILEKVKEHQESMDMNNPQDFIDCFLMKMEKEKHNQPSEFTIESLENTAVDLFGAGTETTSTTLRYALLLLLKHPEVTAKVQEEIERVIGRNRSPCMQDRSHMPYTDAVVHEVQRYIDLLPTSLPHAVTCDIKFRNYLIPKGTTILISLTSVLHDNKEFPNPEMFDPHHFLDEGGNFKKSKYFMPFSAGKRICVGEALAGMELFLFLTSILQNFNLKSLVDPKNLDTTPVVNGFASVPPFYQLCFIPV
Cytochrome P450 1A2 (Homo sapiens), sequence (P05177 whole entry, looked up): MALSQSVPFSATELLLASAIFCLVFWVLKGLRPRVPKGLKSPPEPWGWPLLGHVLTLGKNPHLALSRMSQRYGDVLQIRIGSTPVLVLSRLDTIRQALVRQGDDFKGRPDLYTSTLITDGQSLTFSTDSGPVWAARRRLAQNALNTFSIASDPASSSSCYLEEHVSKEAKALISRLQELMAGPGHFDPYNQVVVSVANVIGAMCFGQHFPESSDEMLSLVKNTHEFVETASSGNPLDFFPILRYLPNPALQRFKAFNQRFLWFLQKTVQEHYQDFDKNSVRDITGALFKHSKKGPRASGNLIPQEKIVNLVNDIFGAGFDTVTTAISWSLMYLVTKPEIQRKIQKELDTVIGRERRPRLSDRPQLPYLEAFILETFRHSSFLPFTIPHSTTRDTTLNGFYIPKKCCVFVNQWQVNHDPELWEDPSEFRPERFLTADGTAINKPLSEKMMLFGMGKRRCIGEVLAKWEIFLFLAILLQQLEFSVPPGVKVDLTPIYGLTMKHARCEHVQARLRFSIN
ATP-dependent 6-phosphofructokinase (Trypanosoma brucei brucei), sequence (O15648 whole entry, looked up): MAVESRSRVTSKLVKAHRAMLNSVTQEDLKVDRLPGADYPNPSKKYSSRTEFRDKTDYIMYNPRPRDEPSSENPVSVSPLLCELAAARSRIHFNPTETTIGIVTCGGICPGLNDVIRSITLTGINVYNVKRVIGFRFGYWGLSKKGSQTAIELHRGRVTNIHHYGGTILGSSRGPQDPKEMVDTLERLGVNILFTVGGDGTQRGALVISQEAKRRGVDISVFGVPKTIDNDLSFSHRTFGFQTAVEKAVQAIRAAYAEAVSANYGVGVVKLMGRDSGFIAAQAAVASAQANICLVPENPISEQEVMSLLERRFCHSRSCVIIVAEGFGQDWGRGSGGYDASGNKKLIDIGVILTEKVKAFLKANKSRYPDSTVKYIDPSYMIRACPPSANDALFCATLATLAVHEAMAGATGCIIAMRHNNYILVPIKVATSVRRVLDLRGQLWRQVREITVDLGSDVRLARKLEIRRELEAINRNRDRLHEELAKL
Luciferin 4-monooxygenase (Photinus pyralis), sequence (P08659 whole entry, looked up): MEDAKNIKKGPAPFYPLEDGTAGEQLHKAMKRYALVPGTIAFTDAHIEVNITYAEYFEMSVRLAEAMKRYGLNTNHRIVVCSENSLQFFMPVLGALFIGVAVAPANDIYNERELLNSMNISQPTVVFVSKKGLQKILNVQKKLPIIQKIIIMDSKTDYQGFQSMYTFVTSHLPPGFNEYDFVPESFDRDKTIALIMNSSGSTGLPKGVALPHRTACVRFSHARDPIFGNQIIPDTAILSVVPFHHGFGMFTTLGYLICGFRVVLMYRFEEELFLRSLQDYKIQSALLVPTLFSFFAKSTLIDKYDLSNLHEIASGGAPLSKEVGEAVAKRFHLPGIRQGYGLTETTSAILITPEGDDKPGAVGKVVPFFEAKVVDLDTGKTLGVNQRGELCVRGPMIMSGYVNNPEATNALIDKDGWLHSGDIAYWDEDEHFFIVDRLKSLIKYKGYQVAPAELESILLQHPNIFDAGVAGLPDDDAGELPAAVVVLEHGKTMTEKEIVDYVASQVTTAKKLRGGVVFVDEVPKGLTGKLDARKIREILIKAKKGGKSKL
3',5'-cyclic-AMP phosphodiesterase 4B (Homo sapiens), sequence (Q07343 whole entry, looked up): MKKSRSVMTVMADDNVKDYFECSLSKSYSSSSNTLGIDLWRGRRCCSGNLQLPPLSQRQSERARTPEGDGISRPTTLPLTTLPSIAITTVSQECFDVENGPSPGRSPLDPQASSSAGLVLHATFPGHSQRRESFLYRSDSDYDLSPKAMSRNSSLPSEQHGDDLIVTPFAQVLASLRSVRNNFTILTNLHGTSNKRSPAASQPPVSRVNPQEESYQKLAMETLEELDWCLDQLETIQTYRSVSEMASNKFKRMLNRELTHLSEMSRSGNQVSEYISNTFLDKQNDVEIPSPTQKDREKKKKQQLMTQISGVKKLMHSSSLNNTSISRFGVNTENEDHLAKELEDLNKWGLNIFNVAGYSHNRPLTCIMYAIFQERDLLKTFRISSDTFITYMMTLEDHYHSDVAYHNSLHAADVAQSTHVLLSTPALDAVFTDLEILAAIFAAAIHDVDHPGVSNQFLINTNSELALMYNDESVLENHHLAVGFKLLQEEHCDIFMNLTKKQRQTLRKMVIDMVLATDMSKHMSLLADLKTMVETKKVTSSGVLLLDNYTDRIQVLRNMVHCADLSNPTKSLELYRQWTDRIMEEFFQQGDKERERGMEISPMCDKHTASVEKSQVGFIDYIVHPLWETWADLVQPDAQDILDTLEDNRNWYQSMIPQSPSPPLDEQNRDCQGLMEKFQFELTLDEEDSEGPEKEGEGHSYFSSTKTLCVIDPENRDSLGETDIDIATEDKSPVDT

NS(=O)(=O)c1cc2c(cc1Cl)N[C@@H](CC1CCCC1)NS2(=O)=O
inactive: outcome [1] | Potency [2] | activity change, negative = inhibition [3] -6.75% | outcome [4] | Potency [5] > 20.6 µM | Potency [6] > 20.6 µM | Potency [7] | outcome [8] | Potency [9] | outcome [10] | Potency [11] | Potency [12] | outcome [13] | Potency [14] | activity, negative = inhibition ([15]; parasite line A) -0.239% | activity, negative = inhibition ([15]; parasite line B) 5.35% | Potency (3D7) | Potency (7G8) | Potency (AA1029) | Potency (AS120) | Potency (ATS189) | Potency (ATS95) | Potency (C2A) | Potency (CP185) | Potency (CP191) | Potency (CP192) | Potency (CP194) | Potency (CP201) | Potency (CP203) | Potency (CP211) | Potency (CP215) | Potency (CP217) | Potency (CP237) | Potency (CP238) | Potency (CP247) | Potency (CP250) | Potency (CP252)

— PubChem BioAssay (NCATS)
